Where “and” joins values, the source holds several entries; their conditions need not be identical. Identical values can stand only once. More than one record can exist for a structure, and the calls need not agree. Calls of active or inactive are those of the source. Rule for the calls: active = hit-call score of the fitted dose curve at least 0.9, where 1 is the maximum; inactive = score below 0.9.
The molecules below were run on Ezrin (EZR), EZR (gene 7430) (assay: LTEA_HepaRG_EZR: Life Technologies and Expression Analysis (LTEA) Assay for Ezrin (EZR) using HepaRG (AID 2283491)). Conditions: mRNA level, 48 h; actives raise or lower the signal.
Procedure: It is a marker of Cellular remodeling.Data from the assay component LTEA_HepaRG_EZR was analyzed into 1 endpoint. This assay endpoint, LTEA_HepaRG_EZR, was analyzed with bidirectional fitting relative to DMSO as the negative control and baseline of activity. Using a type of inducible reporter, measures of mRNA induction for gain or loss-of-signal activity can be used to understand regulation of transcription factor activity. To generalize the intended target to other relatable targets, this assay endpoint is annotated to the membrane protein intended target family, where the subfamily is Cellular remodeling.
A total of 1060 chemcials from the ToxCast library were tested in eight-point concentration-response experiments. Cell culture and cytotoxicity assays were conducted at Thermo Fisher Scientific's Custom Services facility (Madison, WI). A single lot of human HepaRG cells (Thermo Fisher Scientific, Frederick, MD) was used for the cell culture experiments. 96-well format collagen type I coated plates of human HepaRG cells were prepared using established methods. Briefly, cryopreserved HepaRG cells were thawed, plated at a density of approximately 100,000 cells/well in HepaRG Thaw, Plate, and General Purpose media (HPRG770, Thermo Fisher Scientific), and incubated for 48 hours. 0.5% DMSO was selected as vehicle control to balance the requisite need of DMSO in HepaRG cultures to maintain differentiation (for example, baseline metabolism, proportions of hepatocytes vs. cholangiocytes), while enabling further hepatic receptor pathway activation (for example, PXR and CAR) in response to chemical exposure. 48 hours after plating, the culture medium was replaced with HepaRG Serum-Free Incudtion Media. Cells were exposed to each test chemical in duplicate and maintained in CO2 incubators for another 48 hours. Chemical plates were thawed to room temperature and 200x concentrations of treatment groups were prepared. 8-point conentration-reponse curves were made with the highest exposure at 100 uM, followed by half-log dilutions, all in 0.5% DMSO. Each test plate contained variouse controls, induction positive controls (1mM phenobarbital), cytotoxicity positive controls ([…] aflatoxin B1), vehicle controls (0.5% DMSO), and total lysis controls (0.5% DMSO). Cell morphology images were taken using an Essen IncuCyte FLR automated microscope, with six 96-well plates imaged in about 24 minutes. Images were captured and exported and JPEG files. Spent culture media was transfered to black-well plates for the LDH assay, and remaining media was sorted at -80 C for later use. Cells were treated with RLT buffer and frozen until shipped for gene expression analysis. Total RNA was isolated from the cell suspension in 75 uL of Buffer RLT (Qiagen, Germantown, MD 20874) by Quintiles/Expression Analysis (Durham, NC) using a custom isolation procedure. Total RNA from each plate well was transferred to a preamplification plate. Fluidigm's 96.96 Dynamic ArrayTM (Fluidigm, Amsterdam, the Netherlands) technology was used for gene expression analyses by quantitative reverse transcription polymerase chain reaction (qRT-PCR, performed by Quintiles/Expression Analysis, Durham, NC)89. Standard TaqManTM Assays (Applied Biosystems/ThermoFisher Scientific, Foster City, CA) were used to assess the expression of 93 genes selected based on their selectivity and sensitivity to important hepatic receptors known to be modulated by environmental chemicals; importance in human hepatocyte functionality; and hepatotoxicity. Three "housekeeping" endogenous control genes were also included and used for normalization: actin beta (ACTB), Glyceraldehyde 3 phosphate dehydrogenase (GAPDH) and RNA Polymerase II Subunit A (POLR2A). qRT-PCR was conducted according to the manufacturer's protocol.

Structure (SMILES) | AC50 | outcome
O=S(=O)(O)C(F)(F)C(F)(F)C(F)(F)C(F)(F)C(F)(F)C(F)(F)C(F)(F)C(F)(F)F | 50 µM (active) and 14.2 µM (active) | inactive
CCOC1Oc2ccc(OS(C)(=O)=O)cc2C1(C)C (stereo not given) | 78.8 µM (active) | 
CCOCN(C(=O)CCl)c1c(C)cccc1CC |  | inactive
CNC(=O)/C=C(\C)OP(=O)(OC)OC |  | inactive
CCCN(CCOc1c(Cl)cc(Cl)cc1Cl)C(=O)n1ccnc1 | 31.1 µM (active) | 
O=C(O)C(F)(F)C(F)(F)C(F)(F)C(F)(F)C(F)(F)C(F)(F)C(F)(F)F |  | inactive
O=[N+]([O-])/N=C1\NCCN1Cc1ccc(Cl)nc1 |  | inactive
CC1(c2ccc(Oc3ccccc3)cc2)OC(=O)N(Nc2ccccc2)C1=O (stereo not given) | 4.5 µM (active) | 
N#Cc1c(Cl)c(Cl)c(Cl)c(C#N)c1Cl |  | inactive
CNC(=O)CSP(=S)(OC)OC |  | inactive
CC(C)OC(=O)Nc1cccc(Cl)c1 |  | inactive
O=C(NC(=O)c1c(F)cccc1F)Nc1ccc(OC(F)(F)C(F)OC(F)(F)F)c(Cl)c1 (stereo not given) |  | inactive
Clc1ccccc1-c1nnc(-c2ccccc2Cl)nn1 |  | inactive
OCCOc1ccccc1 |  | inactive
C#CCN1C(=O)COc2cc(F)c(N3C(=O)C4=C(CCCC4)C3=O)cc21 |  | inactive
CN1CSC(=S)N(C)C1 |  | inactive
Cc1[nH]c(=O)n(C(C)(C)C)c(=O)c1Cl |  | inactive
O=C(O)COc1ccc(Cl)cc1Cl |  | inactive
O=S1OCC2C(CO1)C1(Cl)C(Cl)=C(Cl)C2(Cl)C1(Cl)Cl (stereo not given) |  | inactive
CC(C)(C)C(O)C(Oc1ccc(Cl)cc1)n1cncn1 (stereo not given) |  | inactive

Structure (SMILES) | AC50 | outcome
O=C(O)CCCOc1ccc(Cl)cc1Cl |  | inactive
Oc1ccc(Cl)cc1Cc1ccccc1 |  | inactive
COP(=S)(OC)Oc1ccc([N+](=O)[O-])cc1 |  | inactive
COP(=S)(OC)Oc1ccc(SC)c(C)c1 |  | inactive
CC1(C)C(C=C(Cl)Cl)C1C(=O)OC(C#N)c1ccc(F)c(Oc2ccccc2)c1 (stereo not given) |  | inactive
CCC(C)Nc1c([N+](=O)[O-])cc(C(C)(C)C)cc1[N+](=O)[O-] (stereo not given) |  | inactive
CC(C)N(C(=O)COc1nnc(C(F)(F)F)s1)c1ccc(F)cc1 |  | inactive
CCc1ccc(C(=O)NN(C(=O)c2cc(C)cc(C)c2)C(C)(C)C)cc1 |  | inactive
ClC1C(Cl)C(Cl)C(Cl)C(Cl)C1Cl (stereo not given) |  | inactive
CCC(C)(NC(=O)c1cc(Cl)c(C)c(Cl)c1)C(=O)CCl (stereo not given) | 75.7 µM (active) | 
CNC(=O)Oc1cccc(N=CN(C)C)c1 |  | inactive
CC[C@H](C)[C@H]1O[C@]2(C=C[C@@H]1C)C[C@@H]1C[C@@H](C/C=C(\C)[C@@H](O[C@H]3C[C@H](OC)[C@@H](O[C@H]4C[C@H](OC)[C@@H](O)[C@H](C)O4)[C@H](C)O3)[C@@H](C)/C=C/C=C3\CO[C@@H]4[C@H](O)C(C)=C[C@@H](C(=O)O1)[C@]34O)O2 (tested in a mixture with another compound) | 7.92 µM (active) | 
CNC(=O)Oc1ccccc1OC(C)C |  | inactive
COP(=O)(OC)OC=C(Cl)Cl |  | inactive
O=C1c2ccccc2C(=O)N1SC(Cl)(Cl)Cl |  | inactive
N#CN |  | inactive
Oc1cc(Cl)ccc1Oc1ccc(Cl)cc1Cl |  | inactive
O=[N+]([O-])c1c(Cl)c(Cl)c(Cl)c(Cl)c1Cl |  | inactive
CCN(CC)C(=O)SCc1ccc(Cl)cc1 |  | inactive
